# Source: PubChem BioAssay (NCI)
# This is part of a sample that, as a whole, favours compounds with a hit. Of some 83,000 tested, about 20% had one in any assay.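 Negative percent growth values reflect cell death: -40 means 40% of the cells present at the start died, and -100 means all died.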 A number with no mark means an inactive call. The source made the active and inactive calls. The calls were made as follows: active = growth percent below 10; inactive = the rest.
# Key:
# Assay in all cases: NCI-60 one-dose screen, 48 h (100 = growth as untreated, 0 = no growth, -100 = all killed)
# Details in all cases: 10 µM unless noted
# NCI-H23 lung = test system: NCI-H23 lung
# NCI-H226 lung = test system: NCI-H226 lung
# NCI-H322M lung = test system: NCI-H322M lung
# HOP-62 NSCLC = test system: HOP-62 NSCLC
# NCI-H460 lung = test system: NCI-H460 lung
# HOP-92 NSCLC = test system: HOP-92 NSCLC
# NCI-H522 lung = test system: NCI-H522 lung
# A549/ATCC NSCLC = test system: A549/ATCC NSCLC
# 786-0 renal = test system: 786-0 renal
# COLO 205 colon = test system: COLO 205 colon
# DU-145 prostate = test system: DU-145 prostate
# K-562 leukemia = test system: K-562 leukemia
# MALME-3M melanoma = test system: MALME-3M melanoma
# MDA-MB-231 breast = test system: MDA-MB-231 breast
# SF-268 CNS = test system: SF-268 CNS
# SF-295 CNS = test system: SF-295 CNS
# SF-539 CNS = test system: SF-539 CNS
# UACC-257 melanoma = test system: UACC-257 melanoma
# RXF 393 renal = test system: RXF 393 renal
Compound,growth (NCI-H23 lung),growth (NCI-H226 lung),growth (NCI-H322M lung),growth (HOP-62 NSCLC),growth (NCI-H460 lung),growth (HOP-92 NSCLC),growth (NCI-H522 lung),growth (A549/ATCC NSCLC),growth (786-0 renal),growth (COLO 205 colon),growth (DU-145 prostate),growth (K-562 leukemia),growth (MALME-3M melanoma),growth (MDA-MB-231 breast),growth (SF-268 CNS),growth (SF-295 CNS),growth (SF-539 CNS),growth (UACC-257 melanoma),growth (RXF 393 renal)
CCN(CC)CCOc1ccc(/C(=C(\C)c2ccc(OC)c(F)c2)c2ccc(Cl)cc2)cc1,80.8%,102%,85.1%,78.5%,61.1%,82%,86.1%,59.7%,68.2%,42.2%,84%,19%,55.9%,87.6%,87.4%,61.6%,24.5%,68.4%,
Cc1nc(Nc2cccc(NC(=O)Nc3ccc(Cl)cc3)c2)c2ccccc2n1,96%,90.4%,89.7%,107%,70.5%,90.7%,68.6%,91.6%,96.1%,103%,91.7%,67.6%,87.3%,86.4%,102%,88.2%,94.6%,101%,
CCCCS(=O)(=O)Oc1ccc(-c2nc(C)c(C(=O)OCC)s2)cc1C=O,84%,87.1%,86.7%,68.4%,58.7%,69.5%,58.3%,101%,74.4%,106%,61.4%,13.7%,75.1%,76.7%,79.3%,67.5%,58%,96.2%,
COc1ccc(C2CC(c3ccc4ccccc4c3)=NN2c2nc(O)c(C3=c4cc(Cl)ccc4=NC3=O)s2)cc1 (stereo not given),-40.9% (active),-73.2% (active),-29.7% (active),-53.8% (active),-20% (active),-57.2% (active),-82% (active),-56% (active),-80.5% (active),-79.4% (active),-20.7% (active),-27.2% (active),-54.3% (active),-38.6% (active),-33.6% (active),-61.9% (active),-52.5% (active),-50.8% (active),-67.3% (active)
Cc1nc(Nc2ccc(S(=O)(=O)Nc3cc(C)on3)cc2)c2ccccc2n1,107%,99.7%,104%,101%,112%,89%,86.3%,108%,98.3%,116%,112%,99.9%,93.2%,108%,99.5%,95.4%,97.6%,103%,
O=C(/C=C/c1ccccc1)c1ccc2ccccc2c1,92.1%,98.5%,99.8%,96.5%,110%,94.6%,-3.88% (active),96.3%,90.8%,38.3%,105%,56.9%,95.9%,94.3%,94.8%,107%,99.2%,87.9%,96.5%
O=C1/C(=C/c2ccccc2[N+](=O)[O-])COc2ccc(O)c(O)c21,-4.09% (active),-8.66% (active),33.3%,30.3%,0.563% (active),-9.78% (active),-45.2% (active),30.8%,10.6%,-32.6% (active),2.13% (active),4.47% (active),-31.6% (active),-16.7% (active),0.467% (active),58.3%,-69.4% (active),-8.55% (active),
Cc1nc(Nc2ccc(NC(=S)Nc3ccccc3)cc2)c2ccccc2n1,91.6%,97.4%,103%,118%,107%,115%,105%,95.9%,103%,106%,125%,78.5%,99.5%,97.6%,111%,99.5%,100%,101%,
Cc1nc(Nc2ccc(NC(=S)Nc3ccccc3)cc2)nc2nc(Nc3ccc(S(=O)(=O)O)cc3)[nH]c(=O)c12,95.8%,123%,122%,105%,108%,75.7%,86.9%,111%,103%,113%,145%,71%,104%,94.4%,106%,113%,132%,136%,
CN(C)CCN1C(=O)c2cccc3c(-c4ccc(-c5nc6c7ccccc7c7ccccc7c6[nH]5)cc4)ccc(c23)C1=O,109%,101%,114%,106%,111%,71.3%,94.2%,90.4%,18.2%,105%,102%,28.5%,110%,89.1%,105%,105%,92.7%,110%,
O=C1C=CC(=Nc2cc(Br)c(O)c(Br)c2)C=C1,78.1%,93.9%,105%,82.1%,109%,29.5%,-14.6% (active),118%,70.2%,113%,102%,12.6%,70.2%,72.6%,82.7%,101%,86.4%,90.9%,
COc1ccc(OC)c(/C=C2\COc3ccc(O)cc3C2=O)c1,104%,98.5%,92.3%,108%,101%,93.7%,38%,101%,96.4%,109%,107%,9.33% (active),81.9%,98.3%,99.2%,102%,90.5%,99.4%,
Cc1nc(Nc2ccc(N)cc2)c2ccccc2n1,86.8%,97.6%,117%,104%,102%,109%,80.8%,103%,107%,92.2%,117%,74.5%,97.6%,93.9%,106%,95.8%,96%,104%,
C=C1C(=O)O[C@H]2[C@H]1CC/C(COC(=O)/C=C\C(=O)NCc1ccc(Cn3c(=O)sn(CCCI)c3=O)cc1)=C\CC[C@@]1(C)O[C@@H]21,-72.1% (active),-77% (active),17.3%,-36% (active),-79.1% (active),-68.6% (active),-56.1% (active),-0.92% (active),-76.9% (active),-52.7% (active),-90.4% (active),-10.1% (active),-94.2% (active),-83.3% (active),-81.7% (active),58%,-98.7% (active),-53.7% (active),
Cn1cc(-c2ccc3ncc(-c4ccc(CC(=O)Nc5cc(C(C)(C)C)nn5C)cc4)cc3c2)cn1,7.05% [30 µM] (active),11.5% [30 µM],15% [30 µM],17.6% [30 µM],8.3% [30 µM] (active),31.6% [30 µM],-2.49% [30 µM] (active),17.8% [30 µM],39.6% [30 µM],5.26% [30 µM] (active),18.1% [30 µM],7% [30 µM] (active),-0.381% [30 µM] (active),36% [30 µM],25.3% [30 µM],12.2% [30 µM],19.3% [30 µM],7.37% [30 µM] (active),
c1ccc([P+](CCCc2n(Cc3ccc4ccccc4c3)c3ccccc3[n+]2Cc2ccc3ccccc3c2)(c2ccccc2)c2ccccc2)cc1,44%,83.5%,63.8%,61.6%,34.8%,46.3%,60.2%,80.2%,70.8%,44.7%,82.1%,23.7%,65.2%,51%,79%,41.1%,36.8%,84%,
